PubChem BioAssay (NCI)
The panel holds about 83,000 compounds, 20% with a hit somewhere; the sample as a whole holds those more often.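 Values shown are percent growth following 48 h exposure of cells in 96-well plates to a single concentration of compound; below 10 was considered active.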 Active and inactive are the calls of the source.

Key:
Experiment in all cases: NCI-60 one-dose screen, 48 h (100 = growth as untreated, 0 = no growth, -100 = all killed)
Settings in all cases: 10 µM unless noted
[1] = system: EKVX NSCLC
[2] = system: SN12C renal
[3] = system: UO-31 renal
[4] = system: ACHN renal
[5] = system: CAKI-1 renal
[6] = system: A498 renal
[7] = system: CCRF-CEM leukemia
[8] = system: MOLT-4 leukemia
[9] = system: SR leukemia
[10] = system: RPMI-8226 leukemia
[11] = system: OVCAR-8 ovarian
[12] = system: OVCAR-5 ovarian
[13] = system: OVCAR-4 ovarian
[14] = system: SK-OV-3 ovarian
[15] = system: IGROV1 ovarian
[16] = system: HS 578T breast
[17] = system: NCI/ADR-RES ovarian
[18] = system: T-47D breast
[19] = system: OVCAR-3 ovarian

Measured: growth

CC(=O)Oc1ccccc1C(=O)Nc1ccc(C(=O)/C=C/c2ccncc2)cc1
active: [4] 0.759% | [9] -15.2% | [10] -25.8%
inactive: [1] 71.7% | [2] 33.5% | [3] 44.4% | [5] 62.6% | [6] 100% | [7] 10.2% | [8] 23.1% | [11] 82.4% | [12] 64.4% | [13] 87.5% | [14] 111% | [15] 10.3% | [16] 69.5% | [17] 91.8% | [18] 53.4%

COc1ccc(COc2ccc(/C=C3/C(=O)Nc4cc(Cl)ccc43)cc2)cc1
inactive: [1] 95.8% | [2] 94.1% | [3] 79.4% | [4] 95.7% | [5] 88.3% | [6] 83.7% | [8] 108% | [9] 109% | [10] 89.9% | [11] 96.3% | [12] 96.2% | [13] 93.5% | [14] 107% | [19] 102% | [16] 89% | [17] 94.4% | [18] 90.2%
active: [7] 6.11%

CS(=O)(=O)c1ccc(-c2nc3ccccn3c2/C=N/Nc2nc(-c3ccc(Cl)cc3)cs2)cc1
inactive: [1] 96.8% | [2] 102% | [3] 76.2% | [4] 101% | [5] 91.8% | [6] 79.9% | [7] 85.6% | [8] 82% | [9] 95.1% | [10] 82.2% | [11] 98% | [12] 104% | [13] 105% | [14] 140% | [15] 115% | [19] 124% | [16] 107% | [17] 104% | [18] 78%

CCC/C=C/C=C/C(=O)N[C@@H](Cc1cc(F)cc(F)c1)C(=O)N[C@@H]1C(=O)N2CCC[C@H]2C(=O)N2CCCC[C@H]2C(=O)N[C@@H](C)C(=O)N2C[C@H](C)C[C@H]2C(=O)O[C@H]1C
active: [6] 3.26% | [10] -0.71%
inactive: [1] 32.1% | [2] 20.3% | [3] 29.7% | [4] 23.1% | [5] 11.5% | [7] 28.9% | [8] 34.7% | [9] 27.1% | [11] 18.4% | [13] 22.3% | [14] 30% | [15] 40.8% | [19] 19.1% | [16] 31% | [17] 20.8% | [18] 15.9%

COc1cc2nc(-c3ccc(C)cc3)cc(OCCCNCC3CCCO3)c2cc1OC (stereo not given)
inactive: [1] 73.4% | [2] 57.3% | [3] 72% | [4] 65.7% | [5] 24.6% | [6] 46.9% | [7] 73.4% | [8] 71.9% | [9] 41.1% | [10] 24.1% | [11] 46.8% | [12] 56.7% | [13] 89.8% | [15] 49.1% | [19] 101% | [16] 84.3% | [17] 54.8% | [18] 66%

Cc1sc2nc(NCc3ccccc3Cl)[nH]c(=O)c2c1C
inactive: [1] 98.1% | [2] 93.8% | [3] 94.5% | [4] 94.8% | [5] 87.2% | [7] 65.3% | [8] 69.7% | [9] 50.2% | [10] 82.8% | [11] 88.1% | [12] 102% | [13] 101% | [14] 114% | [19] 123% | [16] 99% | [17] 104% | [18] 94.6%

COc1ccc(/C=C2\SC(=Nc3cc(C)on3)NC2=O)cc1
inactive: [1] 89.7% | [2] 100% | [3] 85.5% | [4] 106% | [5] 96.6% | [7] 101% | [8] 100% | [9] 98.9% | [10] 98.2% | [11] 102% | [13] 109% | [15] 99.2% | [19] 116% | [16] 96.9% | [17] 98.6% | [18] 104%

COc1cc(-c2nc3ccc(-c4nnc(SCC(=O)Nc5ccc(C(=O)/C=C/c6ccc(Cl)cc6)cc5)o4)cc3[nH]2)cc(OC)c1OC
inactive: [1] 99.5% | [2] 90.4% | [3] 84% | [4] 96.8% | [5] 97.2% | [7] 81.6% | [8] 79.5% | [9] 60.4% | [10] 57.2% | [11] 92.5% | [13] 100% | [14] 121% | [15] 81.6% | [19] 97.9% | [16] 87.9% | [17] 106% | [18] 80.4%

O=C(CCN1C(=O)/C(=C/c2ccccc2)SC1=S)N1CCOCC1
inactive: [1] 82.3% | [2] 81.7% | [3] 72.9% | [4] 67% | [5] 88.2% | [6] 90.5% | [7] 49.1% | [8] 89.4% | [9] 65.4% | [10] 67.7% | [11] 99.6% | [13] 101% | [15] 88.5% | [19] 110% | [16] 100% | [17] 98.8% | [18] 65.7%

CN(C)CCCOc1c2ccc(Cl)cc2nc2c1oc1ccccc12
inactive: [2] 18% | [18] 13.5%
active: [1] -41.6% | [3] -51.9% | [4] -6.02% | [5] 1.08% | [7] 0.191% | [8] -17% | [9] -34.2% | [10] -22.1% | [11] -17.8% | [12] 4.62% | [13] 1.72% | [14] -8.76% | [19] -10.4% | [16] 5.22% | [17] 3.15%

NS(=O)(=O)c1ccc(Nc2nc(Nc3ccccc3)nc(-n3nc(-c4ccccc4)cc3-c3ccccc3)n2)cc1
inactive: [1] 40.3% | [2] 41.2% | [3] 29.1% | [4] 15.3% | [5] 21% | [7] 10.7% | [11] 40% | [12] 78.1% | [13] 37.9% | [14] 65.8% | [15] 25.6% | [16] 64.6% | [17] 45% | [18] 36.9%
active: [8] 4.14% | [9] 0.684% | [10] 6.63%

COc1ccc(-n2c(SCC(=O)Nc3ccc(-c4nc5ccccc5[nH]4)cc3)nc3ccccc3c2=O)cc1
active: [9] -4.97% | [10] -21.2% | [13] -33.7% | [19] -34.8% | [18] -51.8%
inactive: [1] 53.1% | [2] 62.3% | [3] 73.5% | [4] 54% | [5] 36.8% | [7] 25.7% | [8] 25.7% | [11] 20.9% | [12] 68.5% | [14] 136% | [15] 17.5% | [16] 28.7% | [17] 32.5%

O=C(c1ccc(Cl)cc1)C1[C@H](c2ccc(Cl)cc2)[C@@H](c2ccccc2)NC12C(=O)Nc1ccc(Br)cc12 (stereo not given in full)
inactive: [1] 43.6% | [3] 28.5% | [4] 14.3% | [5] 27.6% | [7] 36.8% | [10] 18.2% | [11] 38.3% | [12] 52.8% | [13] 44.6% | [14] 101% | [19] 25.5% | [16] 58.2% | [18] 31.2%
active: [2] -48.8% | [8] 6.17% | [9] -5%

COc1cccc(COc2ccc(/C=C3/C(=O)Nc4cc(Cl)ccc43)cc2)c1
active: [8] -25.9%
inactive: [1] 87.6% | [2] 91.1% | [3] 75.4% | [4] 96.9% | [5] 90.6% | [6] 93% | [7] 82.6% | [10] 78% | [11] 90.8% | [12] 96.1% | [13] 96.6% | [14] 100% | [15] 87.6% | [19] 105% | [16] 91% | [18] 80.6%

Nc1nc(N)c2c(n1)NC(c1ccc(C(F)(F)F)cc1)CC(c1ccc(Nc3nc(NCCO)nc(Nc4ccc(Cl)cc4)n3)cc1)=N2 (stereo not given)
inactive: [18] 36%
active: [1] -47.3% | [2] -40.2% | [3] -48.6% | [4] -90.2% | [5] -88.1% | [7] -5.25% | [8] -15.2% | [9] -31.7% | [10] -36.9% | [11] -26.1% | [12] -88.7% | [13] -9.44% | [14] -26% | [15] -67.7% | [19] -20.9% | [16] -10.5% | [17] -29.3%

Cc1ccc(C(=O)Nc2cccc(C(F)(F)F)c2)cc1Nc1nc(-c2cnccn2)nc2c1cnn2C
inactive: [1] 77.3% | [2] 64.7% | [3] 37.8% | [4] 53% | [5] 48.9% | [7] 78.2% | [8] 43.1% | [9] 39.5% | [10] 61.8% | [11] 77.3% | [12] 39.2% | [13] 83.7% | [14] 97.9% | [15] 52.7% | [19] 97.9% | [16] 51.2% | [18] 74.5%

Cc1cc2nc3c4cc(Cl)ccc4n(CC(=O)NCCN(C)C)c3nc2cc1C
inactive: [1] 73.8% | [2] 79.8% | [5] 53.9% | [11] 55.9% | [13] 95.7% | [14] 106% | [15] 56.2% | [19] 96.7% | [16] 71.9% | [17] 55.4% | [18] 82%
active: [3] -83.6% | [4] -47.4% | [7] -14.5% | [8] -19.4% | [9] -38% | [10] -27.3%
